About 920 (61%) of roughly 1,500 compounds were called active. How the calls were made is not given here. So high a share suggests a set chosen from earlier hits. This is one part of the list. Measured potencies and affinities stand elsewhere.

The experiment can be described thus: Vero 76 cell cytotoxicity, dose response, cytotoxicity control for VEEV inhibitor project (AID 588719). Conditions: Vero 76 cells viability, cytotoxicity counter-screen; series mostly up to 25 µM. (In general: The purpose of a counterscreen is to sort out artefacts and off-target activity.)
For the molecule `CCOC(=O)c1c(CN2CCOCC2)n(-c2ccccc2)c2ccc(O)cc12`, the outcome was inactive.
For `CC(C)/C(C=O)=C(/NC1CCCCC1)c1ccccc1` the value was “inactive”.
As for `O=C(NC1CCCCC1)c1ccc2ccccc2c1O`, the molecule was called inactive.
For `CN1c2ccccc2C(C)(C)C12CC(c1ccc(S(=O)(=O)N3CCCCC3)cc1)=NO2` (stereo not drawn) the value was “inactive”.
For `COc1ccc(OC)c2cc3ccccc3cc12` the value was “inactive”; for `O=C(O)CCc1ccc(-c2ccccc2)n1-c1ccc(C(=O)O)cc1`, “inactive”.
For `COc1cccc(C#Cc2ccc3c(c2)O[C@H](CN(C)C)[C@@H](C)CN([C@@H](C)CO)S3(=O)=O)c1` the value was “inactive”; for `O=C(Cc1n[nH]c(=O)c2ccccc12)OCc1c(Cl)cccc1Cl`, “inactive”; for `CC(=O)c1c(O)c(C)c(O)c2c1OC1=Cc3c(c(C)nn3C)C(=O)C12C` (stereo not drawn), “inactive”.
`Cc1onc(-c2ccc(Cl)cc2Cl)c1-c1csc(N/N=C/c2ccccc2Cl)n1`: the result was inactive.
Next, `Cc1cccc(NC(=O)CSc2cc(C)c(C#N)c3nc4ccccc4n23)c1`: “inactive”.
For `CN(C)CCNC(=O)c1cc2sc3ccccc3c2s1` the value was “inactive”; for `C(=N\Nc1nncc2ccccc12)/c1ccccc1`, “inactive”; for `Cc1ccc2c(Cl)cc(Cl)c(O)c2n1`, “inactive”.
Next, `CCOC(=O)c1c(-c2cccc3ccccc23)csc1NC(=O)C1C2CCC(O2)C1C(=O)O` (stereo not drawn): “inactive”; `CN(C)S(=O)(=O)c1cccc(C(=O)Nc2ccccc2C(=O)NC2CC2)c1`: “inactive”; `CC(C)c1ccc(N=Cc2c(O)n(C3CC3)c(=S)[nH]c2=O)cc1`: “inactive”.
With `CCOC(=O)CCCc1ccc(/C(C)=N/NC(N)=S)cc1`, the molecule was classed as inactive.
Next, `CC(Sc1ccc(S(=O)(=O)N2CCOCC2)cn1)c1ccccc1Cl` (stereo not drawn): “inactive”; `CC(C)(C)c1cc[n+](C2=C([O-])c3ccccc3C(=O)/C2=N\S(=O)(=O)c2cccs2)cc1`: “inactive”; `Cc1ccccc1NS(=O)(=O)c1ccc(C(=O)NCc2ccccc2CN2CCCC2)cc1`: “inactive”.
For `O=C(CCCOc1ccc(Cl)cc1Cl)Nc1ccccc1C(=O)O` the value was “inactive”; for `O=C(Oc1oc(-c2ccco2)nc1C=Nc1ccc(Cl)cc1)c1ccco1`, “inactive”; for `CC1(C)Nc2ccccc2C(=O)N1c1ccc(Br)cc1`, “inactive”.
For `COc1ccc(C/C(N)=N/OC(=O)c2cccs2)cc1` the value was “inactive”; for `NNC(=O)C1CCN(S(=O)(=O)c2ccc(Cl)cc2)CC1`, “inactive”; for `Cc1cc(O)c(-c2cc(C(=O)NCCc3ccc(S(N)(=O)=O)cc3)[nH]n2)cc1C`, “inactive”.
Consider `Cc1cc(C)c2c(=O)n(CC(=O)NC3CCCC3)sc2n1`, for which the molecule was called inactive.
As to `COc1ccc(-c2cc(C(=O)Nc3c(C)n(C)n(-c4ccccc4)c3=O)c3ccccc3n2)c(OC)c1`, the result was inactive.
For the molecule `Cc1cc(NC(=O)COC(=O)c2c(Cl)cccc2Cl)no1`, the molecule was called inactive.
For `COc1ccccc1/C=C/C(=O)c1ccccc1` the value was “inactive”; for `COc1ccc(C)c2sc(N(CCCN(C)C)C(=O)c3ccc4c(c3)OCCO4)nc12`, “inactive”.
As to `COC(=O)CCC1(C(N)=O)CCC(=O)c2ccccc21` (stereo not drawn), the molecule was classed as inactive.
Next, `CC1(C)Cc2c(sc(NC(=O)COc3cccc4ccccc34)c2C#N)C(C)(C)N1`: “inactive”.
Consider `OCCCNc1cc(-c2ccnc(Nc3cccc(Cl)c3)n2)ccn1`, for which the outcome was inactive.
For `CCCC(C)NC(=O)c1ccccc1SC` (stereo not drawn) the value was “inactive”.
Regarding `CC1(C)CCCN(Cc2c(O)ccc3c(=O)c(-c4nc5ccccc5s4)c(N)oc23)C1`, the result was inactive.
Next, `CCOC(=O)C1=NNC(=O)C1`: “inactive”.
Next, `O=C(Nc1ccc(Cl)c(Cl)c1)Nc1ccccc1C(=O)O`: “inactive”.
For `CCN(CC)CCN(Cc1cc2ccc(C)cc2[nH]c1=O)C(=O)Nc1ccc(Cl)cc1` the value was “inactive”.
For the molecule `O=C(COc1cccc2ccccc12)Nc1ccc(Cl)cc1C(=O)O`, the result was inactive.
Next, `CCN(CC)CCNC(=O)c1cc2cc(Br)ccc2s1`: “inactive”.
For `Nc1ccc(C(=O)OCc2nc3cc4ccccc4cc3[nH]2)cc1` the value was “inactive”; for `CC(=O)Nc1cc[n+](CC(=O)c2cccc([N+](=O)[O-])c2)cc1`, “inactive”; for `C[C@@H]1CN([C@H](C)CO)C(=O)CCCn2nncc2CO[C@@H]1CN(C)C(=O)c1cc(-c2ccccc2)on1`, “inactive”.
`COc1ccc(-c2onc(C)c2-c2ccc3c(c2)OCCO3)c(O)c1`: the outcome was inactive.
Next, `Cc1[nH]c2ccc(-c3nnc(SCC(=O)c4ccccc4F)o3)cc2c1C`: “inactive”; `O=C(CCCN1C(=O)/C(=C\c2ccco2)SC1=S)Nc1ccc2ccccc2c1`: “inactive”; `CCOC(=O)c1c(NC(=O)C(C)Sc2cccc[n+]2[O-])sc2c1CCN(Cc1ccccc1)C2` (stereo not drawn): “inactive”.
For `Cc1nc2c(sc3nc(N4CCOCC4)c4c(c32)CC(C)(C)OC4)c(-c2ccccc2)c1C(=O)O` the value was “inactive”; for `CC(C)CCOC(=O)C[N+](C)(C)CCOC1CC2CCC1(C)C2(C)C` (stereo not drawn), “inactive”; for `CC(Sc1nnc(Nc2ccccc2)s1)C(=O)Nc1nc(-c2ccccc2)cs1` (stereo not drawn), “inactive”.
As to `O=C1NC(=O)N(Cc2ccccc2)C(=O)/C1=C/C=C/c1ccco1`, the molecule was classed as inactive.
Consider `CCOC(=O)N1CCN(S(=O)(=O)c2ccc(C(=O)N(CCCN(C)C)c3nc4ccc(CC)cc4s3)cc2)CC1`, for which the result was inactive.
For `COc1ccccc1C1CCCN1Cc1nc(-c2ccc(C)s2)oc1C` (stereo not drawn) the value was “inactive”; for `NCCSc1c(-c2ccc(F)cc2)[nH]c2ccccc12`, “inactive”.
For `CSc1nnc2c3ccccc3n(CCc3ccccc3)c2n1` the value was “inactive”; for `CN(C)CC/C=C1/c2ccccc2Sc2ccc(Cl)cc21`, “inactive”.
For `CCCc1cc(C(=O)Nc2cnn(Cc3ccc(F)cc3)c2)no1` the value was “inactive”; for `COc1cc(C2C(C#N)=C(N)Oc3c2ccc2ccccc32)ccc1OCC(=O)Nc1ccc(C)cc1` (stereo not drawn), “inactive”.
Regarding `COc1cccc(N2C(=O)/C(=C/c3ccc(C)o3)C(=O)NC2=S)c1`, the result was inactive.
Next, `CNCCCC12CCC(c3ccccc31)c1ccccc12`: “inactive”.
For `Cc1ccccc1S(=O)(=O)N(C)C[C@H]1OCc2cnnn2CCCC(=O)N([C@H](C)CO)C[C@H]1C` the value was “inactive”; for `CCOc1ccccc1CNC(=O)c1cc2oc3ccccc3c2n1C`, “inactive”; for `Cc1oc(C(C)(C)C)cc1-c1cc(NC(=O)c2ccc([N+](=O)[O-])cc2)n[nH]1`, “inactive”.
On to `COc1ccc(C2(C)ON(c3ccccc3C(F)(F)F)C2=O)cc1` (stereo not drawn), for which the outcome was inactive.
For `COc1ccccc1[C@@]1(C)ON(c2ccccc2C(F)(F)F)C1=O` the value was “inactive”; for `O=C(O)CCN1C(=O)/C(=C2\C(=O)N(Cc3ccc(F)cc3)c3ccccc32)SC1=S`, “inactive”; for `O=C(CCN1C(=O)/C(=C/c2ccccc2F)SC1=S)NCCc1ccc(O)cc1`, “inactive”.
Next, `COc1cc(NC(C)CCCN)c2nc(C)ccc2c1Oc1ccc(F)cc1` (stereo not drawn): “inactive”.
For the molecule `O=c1c2ccccc2nc(-c2ccoc2)n1CCc1ccccc1`, the result was inactive.
For `CCc1[nH]nc(C(=O)NC2CCCc3c2cnn3-c2cc(C)cc(C)c2)c1C` (stereo not drawn) the value was “inactive”; for `COc1ccc(OCCn2c(C)nc3ccccc32)cc1`, “inactive”.
For `CCCCCCCCCCOC(=O)Cn1c(COc2cccc(OC)c2)[n+](C)c2ccccc21` the value was “inactive”.
Next, `O=C(CSC1=Nc2ccccc2C2CC=NN12)Nc1ccc2c(c1)OCO2` (stereo not drawn): “inactive”.
Consider `NC(=O)c1ccc(NC(=O)COC(=O)C2COc3ccccc3O2)cc1` (stereo not drawn), for which the result was inactive.
For `C=CCn1c(SCC(=O)NNC(=O)Nc2cccc(Cl)c2)nnc1-c1ccccc1` the value was “inactive”; for `NS(=O)(=O)c1cccc(NC(=O)CN2C(=O)C(=O)N(Cc3ccccc3)C2=O)c1`, “inactive”; for `O=C(COC(=O)COc1ccccc1)Nc1ccc(Br)cc1F`, “inactive”.
In the case of `CN(CCC#N)C(=O)COC(=O)c1ccc2[nH]c3c(c2c1)CCCC3`, the call was inactive.
Next, `Cc1ccc([C@H]2C[C@H](n3cc(-c4ccc(F)cc4)nn3)[C@@H](O)CN2CC2CCCCC2)cc1`: “inactive”.
For `Cc1nc(-c2ccccc2)sc1C(=O)/C=C/c1ccccc1` the value was “inactive”.
Consider `O=C(Nc1ncc(Cc2ccccc2Cl)s1)C1CCCO1` (stereo not drawn), for which the call was inactive.
For `O=C1Nc2cc3c(cc2C1=O)sc1ccccc13` the value was “inactive”; for `O=C(C=Cc1cccs1)c1cccs1`, “inactive”.
For `Cc1nc(S/C(C(=O)O)=C2/C(=O)Nc3ccccc32)n[nH]1` the value was “inactive”; for `CN1C[C@H](CNC(=O)OCc2ccccc2)C[C@@H]2c3cccc4c3c(cn4C)C[C@H]21`, “inactive”; for `Cc1ccc2c(c1)cc(C(=O)NCc1ccccc1)n2C`, “inactive”.
Next, `COc1ccc(/C=N/NC(=O)c2cccnc2)cc1COc1ccc(NC(C)=O)cc1`: “inactive”; `CCn1c(O)c(/C=N/NC(=O)c2ccccc2)c(=O)[nH]c1=S`: “inactive”.
On to `O=[N+]([O-])c1cccc(-c2c[n+]3c(n2-c2ccccc2)SCC3)c1`, for which the molecule was called inactive.
For `COc1cc(/C=C2/SC(=S)N(CCC(=O)N3CCN(C)CC3)C2=O)cc(OC)c1OC` the value was “inactive”; for `COCCN(Cc1nc(-c2ccc(-c3ccccc3)cc2)oc1C)C(C)C`, “inactive”.
Next, `COc1cccc(NC(=S)N(CCCN2CCCC2)Cc2cccn2Cc2ccc(Cl)cc2)c1`: “inactive”.
For `COc1ccc(NC(=O)[C@H](Cc2c[nH]c3ccccc23)NC(=O)[C@@H]2Cc3ccccc3CN2)cc1` the value was “inactive”; for `O=C(Cc1c[nH]c2ccccc12)Nc1nnc(C2CC2)s1`, “inactive”; for `O=C1C2CCCN2C(c2ccccc2)N1c1ccc(Cl)cc1` (stereo not drawn), “inactive”.
Take `CC(=O)c1c(C)cc(C)c(CSc2nc(C)cc(=O)[nH]2)c1C`: the outcome was inactive.
Next, `CCc1ccc([C@@H]2C[C@H]3[C@@H](CN2S(=O)(=O)c2ccc(C)cc2)C(=O)C[C@@H](c2ccc(Cl)cc2)N3S(=O)(=O)c2ccccc2C)cc1`: “inactive”; `Cc1cc2nc(/N=C(\N)NC(=O)C(C)C)nc(C)c2cc1C`: “inactive”.
Next, `O=c1c2ccccc2[nH]c(=S)n1CCCN1CCN(c2ccccc2F)CC1`: “inactive”.
Next, `O=c1c2ccccc2[nH]c(=S)n1CCCN1CCN(c2ccccc2)CC1`: “inactive”; `COc1ccc(S(=O)(=O)Nc2ccc3c(c2)C(=O)N([C@H](C)CO)C[C@H](C)[C@@H](CN(C)C(=O)Nc2ccc(C(F)(F)F)cc2)OCCCC[C@H](C)O3)cc1`: “inactive”.
